# Compounds with a hit are over-represented: about 2.8% of the library has one in this group of screens.
# HEK293 tox = cytotoxicity in counter-screen for GLP-1R inverse agonists; HEK293 cAMP-luciferase reporter cells, luminescence, 24 h; Potency, µM (titrated, usually from 38.3 µM), for inactives: at the highest dose activity change, negative = inhibition, usual class: inhibitors; hit rate 0.13% among 410,000; AID 624418;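 also: loss of luciferase light is scored as toxicity; % is scaled to controls: 0 for no effect and ±100 for the full control effect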
#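 A 23 nL compound transfer followed 12 hours of cell culture at 37 deg C; exposure then lasted 24 hr. Luciferase assay detection reagent was dispensed and plates read for luminescence after a 12 min room-temperature wait.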
# BRCA1 expr act = BRCA1 expression activation | hit rate 1.1% among 380,000 | AID 624202 | MCF7-BRCA1-FFLuc reporter, luminescence, 48 h; response scale: scaled: vehicle 0%, 10 µM genistein 100% | Potency, µM (highest dose often 46.1 µM), for the others: at the top dose activation, most hits filed as activators; also: nearly all actives have a fitted effect of over 80% in size
#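 First, MCF7-BRCA1-FFLuc cells (2000/well) attach for 2 h; next, compounds are pin-added and incubated 48 h at 37 °C; finally, luciferase reagent is added and luminescence read after 15 min.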
# GLP1R inv ag = inverse agonists of human GLP-1 receptor; HEK293 GLP-1R CRE-luciferase, luminescence, 24 h; GLP-1R form is constitutively active; Potency, µM (doses to about 38.3 µM), for inactives: top-dose activity change, negative = inhibition, usual class: inhibitors; hit rate 1.6% among 410,000; also: % is scaled to controls: 0 for no effect and ±100 for the full control effect; nearly all actives have a fitted effect of over 55% in size
# Target sequence (P43220 whole entry, looked up): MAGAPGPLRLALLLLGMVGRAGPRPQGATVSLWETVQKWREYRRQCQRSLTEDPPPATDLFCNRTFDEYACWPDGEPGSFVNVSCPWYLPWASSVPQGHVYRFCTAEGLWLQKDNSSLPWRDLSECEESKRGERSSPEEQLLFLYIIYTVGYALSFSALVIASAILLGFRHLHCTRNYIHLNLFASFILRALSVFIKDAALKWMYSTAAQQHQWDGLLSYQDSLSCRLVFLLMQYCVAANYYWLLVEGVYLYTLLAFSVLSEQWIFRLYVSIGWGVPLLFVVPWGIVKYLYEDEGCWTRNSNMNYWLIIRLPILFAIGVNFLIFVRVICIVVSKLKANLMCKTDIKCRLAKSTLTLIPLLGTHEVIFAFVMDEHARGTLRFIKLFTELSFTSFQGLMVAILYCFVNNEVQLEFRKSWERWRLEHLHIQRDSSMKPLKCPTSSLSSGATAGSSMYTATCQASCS
#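 Luminescence readout: a drop in cAMP-driven luciferase signal flags inverse agonism at a constitutively active GLP-1R stably expressed in HEK293. Compound exposure lasted 24 hr at 37 deg C, 5% CO2.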
# Mito fusion yeast = blocks mitochondrial division or promotes mitochondrial fusion; hit rate 0.23% among 320,000; S. cerevisiae fusion-defective mutant growth rescue, CellTiterGlo 48 h; Potency, µM (series often up to 46.1 µM), inactives show top-dose growth rescue (activation), most hits filed as activators; also: % of control where 0% means no effect; nearly all actives have a fitted effect of over 45% in size
#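 Read-out: ATP-based luminescence (CellTiterGlo, 10 min ambient) reporting growth of fusion-defective ts yeast after 48 hours at 37C on glycerol/ethanol YPEG medium in the presence of compound.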
# GLP1R ag = activates the human GLP-1 receptor; P43220; HEK293 GLP-1R CRE-luciferase, luminescence, 4-6 h; cells express a hypersensitive GLP-1R form; Potency, µM (top dose mostly 45.6 µM), without a hit: at the highest dose activation, hits mostly activators; hit rate 0.007% among 380,000; AID 624172; also: % of control where 0% means no effect
# * hit, by the source's call; i = inactive; u = inconclusive; x = not tested or not shown. Calls follow the shape of the dose curve; as a rule, active = well fitted curve in the direction sought with a large enough effect; inconclusive = small, poorly fitted or top-dose-only effect, or another doubt; inactive = no such curve, though single readings can be large; an effect the other way counts as inactive or inconclusive. Potency is read from the fitted curve at half-maximal effect.
SMILES,HEK293 tox,BRCA1 expr act,GLP1R inv ag,Mito fusion yeast,GLP1R ag
CN(C)/C=N/c1ncc(C(=O)c2ccccc2)s1,-5%,5.6µM*,18%,-2%,-11%
c1ccc(OCCOc2ncnc3ccccc23)cc1,-4%,10µM*,11%,0%,4%
CCc1ccc(NC(=O)CSc2ccc(-c3ccccn3)nn2)cc1,u,-35%,u,-11%,-1%
O=C1CCC[C@@H]2C[C@@]3(C[C@@H]4CCN1[C@H]24)Nc1cc(Cl)c(Cl)cc1NC3=NCc1ccccc1,-28%,-15%,10µM*,x,1%
COC(=O)c1ccc(COC(=O)c2cccnc2Cl)cc1,-1%,13µM*,68%,1%,u
CC(=O)Cc1nsc(Nc2ccccc2)n1,13%,u,8%,-3%,3%
CCc1ccc(OCCNC(=O)c2ccccc2SCc2ccccc2)cc1,4%,-54%,7.1µM*,8%,-2%
O=C(CCSc1ccccc1)Nc1nc2c(s1)CCCC2,1%,11µM*,4%,12%,10%
CCN(CC)S(=O)(=O)c1cc([N+](=O)[O-])ccc1NNC(=O)Nc1ccc(Cl)c(Cl)c1,u,-73%,2.2µM*,4%,-8%
Cc1cccc(NC(=O)Nc2nnc(N3CCCC3)s2)c1,-4%,x,5%,x,x
O=C(NN=Cc1c(F)cccc1F)c1ccccc1NS(=O)(=O)c1cccs1,-7%,-1%,-10%,x,2%
CCOC(=O)N1CCN(C(=O)CSCc2ccc(Cl)cc2)CC1,-17%,42%,-6%,4%,-5%
O=c1c2ccccc2oc2ccc(Oc3ccccc3)cc12,19%,3.5µM*,u,-6%,17%
Cc1cccc(-c2noc(-c3ccccc3C(=O)NCC3CCCO3)n2)c1 (configuration not stated),1%,6.3µM*,0%,14%,3%
CC(=O)Nc1ccc(N(CC(O)Cn2c3ccccc3c3ccccc32)S(=O)(=O)c2ccc(C)cc2)cc1 (configuration not stated),u,-97%,7.9µM*,3%,3%
O=C(Cc1c(F)c(F)c(F)c(F)c1F)Nc1nc(-c2ccccc2)cs1,u,-39%,7.1µM*,11µM*,-2%
c1ccc2oc(NC3=NCN(C4CCCCC4)CN3)nc2c1,-11%,2.8µM*,0%,6%,6%
CCOC(=O)c1cc(-c2ccc(C)cc2)n(CCC(=O)Nc2ccc(C(C)C)cc2)c1C,-4%,-17%,2.5µM*,x,0%
Cc1ccc(S(=O)(=O)N2CCC(=O)CC2)cc1,-5%,0%,1%,1%,-2%
O=S(=O)(c1cccs1)N1CCCc2cccc(O)c21,0%,13µM*,u,4%,-12%
O=C1C2C3C=CC(C3=C3CCCCC3)C2C(=O)N1c1ccccc1 (configuration not stated),-1%,-11%,4%,1%,16%
CCOc1ccc(OC(=O)NC(c2ccccc2)C(Cl)(Cl)Cl)cc1 (configuration not stated),2%,1%,5%,-2%,-16%
COC(=O)c1sccc1S(=O)(=O)N(CC(=O)Nc1cc(C)ccc1C)c1ccc(C)c(C)c1,-5%,x,13µM*,x,x
Clc1cccc(-c2nc3ccc(Cl)cn3c2Cc2ccsc2)c1,-14%,13µM*,-24%,x,-3%
CCCCCCCCN1C(=O)[C@H](CC(=O)NCc2cccc(C(F)(F)F)c2)C[C@@]2(C(=O)OCC)CCC=C12,-11%,x,u,x,x
SMILES,HEK293 tox,BRCA1 expr act,GLP1R inv ag,Mito fusion yeast,GLP1R ag
CCN(CC)C(=O)c1ccc2c(c1)N(Cc1ccccc1)C(=O)CS2=O (configuration not stated),-11%,-23%,11%,-2%,-9%
O=C(CN1C(=O)COc2ccccc21)NCCN1CCC(Cc2ccccc2)CC1,u,-15%,0%,-1%,-4%
NS(=O)(=O)c1ccc(NC(=S)NC2CCCCC2)cc1,0%,-10%,u,3%,1%
Cc1ccc(Cc2nc(-c3ccccn3)no2)cc1,1%,2.2µM*,-12%,-3%,-2%
C(=NN1CCCCCC1)c1ccccc1,-7%,-28%,1%,x,-1%
COc1cc(/C=C/c2ccc3cccc([N+](=O)[O-])c3n2)ccc1OCC#N,-24%,-13%,48%,-19%,26%
CC(C)(C)c1ccc(NC(=O)NC2CCCc3ccccc32)cc1 (configuration not stated),-15%,-17%,3.2µM*,-6%,6%
COc1ccc(C)cc1NC(=O)CNC(c1ccccc1)c1ccccc1,-1%,0%,u,-3%,6%
COc1ccc(Cn2c(C)nc3oc4cc(OC)ccc4c(=O)c3c2=O)cc1,-5%,-8%,5%,-2%,4%
O=C(NCc1ccco1)c1cc(-c2ccc(Cl)cc2)on1,6%,35%,20%,4%,-3%
O=C(CCC1CCCC1)N1CCc2c([nH]c3ccccc23)C1c1ccc(Cl)cc1 (configuration not stated),13%,x,3.2µM*,x,x
Cc1cc(NC(=O)CC2CCCC2)ccc1Br,-24%,8.9µM*,8.9µM*,8%,15%
CCc1ccc(NC(=O)c2cnccn2)cc1,-5%,10%,u,0%,10%
Cc1nn(-c2ccc(Cl)cc2)c(=O)c2ccccc12,4%,54%,-23%,-1%,15%
Cc1nn(Cc2ccc(Cl)cc2Cl)c(C)c1NC(=O)c1nc2n(n1)C(C(F)F)CC(C)N2 (configuration not stated),-4%,-16%,-20%,7%,11%
O=C(Nc1ccc(Cl)cc1)OCc1ccccn1,2%,3.5µM*,-20%,-1%,-7%
CCOc1ccc(CCNS(=O)(=O)c2ccc3c(c2)NC(=O)CC(=O)N3)cc1OCC,5%,2%,21%,6%,3%
COc1ccccc1CNC(=O)c1ccc(-c2nc(CS(=O)(=O)c3ccc(C)cc3)c(C)o2)cc1,-4%,x,-16%,x,x
O=C(Nc1nnc(-c2cccs2)o1)c1cc(-c2ccccc2)nc2ccccc12,-15%,-57%,u,13µM*,-3%
COc1ccc(S(=O)(=O)N2CCN(C(=O)c3cc(-c4ccc(Br)cc4)n[nH]3)CC2)cc1OC,-13%,-14%,u,3%,-2%
CNC(=O)c1cccn1-c1ccsc1C(=O)OC,-3%,11%,0%,2%,1%
CCCNC(=O)c1onc(CSc2ccccc2)c1C(=O)NCCC,7%,2%,u,4%,-4%
COc1ccc(C(C(=O)NC2CCCC2)N(Cc2ccccc2)C(=O)c2nsc(Cl)c2Cl)cc1 (configuration not stated),-20%,-46%,u,u,-2%
O=C(c1ccccc1)N1N=C(c2ccc(F)cc2)CC1c1ccc(F)cc1 (configuration not stated),-3%,-12%,10µM*,x,23%
COCCN(C(=O)COC(=O)c1ccccc1Nc1ccccc1)c1c(N)n(Cc2ccccc2)c(=O)[nH]c1=O,-14%,-40%,13µM*,1%,8%
